Data from PubChem BioAssay (NCATS).
Results filed as inconclusive are left out. Values without a mark were called inactive. Calls follow the shape of the dose curve; as a rule, active = well fitted inhibition curve with a large enough effect; inconclusive = small, poorly fitted or top-dose-only effect; inactive = flat fitted curve, though single readings scatter.

Target: Calcium and integrin-binding protein 1 (Homo sapiens) (UniProt Q99828)
Test: Primary qHTS for Identification of Calcium Integrin Binding Protein 1 (CIB1) Competitor (AID 1508620); also: top concentration of the series differs between compounds
Conditions: CIB1-GST / FITC-alphaIIb peptide fluorescence polarization; series mostly up to 57.7 µM; activity change, negative = inhibition: at the top concentration
In short: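 Fluorescence polarization competition: GST-tagged CIB1 (1 uM final) preincubated with compound 15 min at room temperature, then FITC-labelled alphaIIb peptide (100 nM final) added. After 15 min at room temperature, polarization read at Ex 480/Em 540.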
% is scaled to controls: 0 for no effect and ±100 for the full control effect.

Calcium and integrin-binding protein 1 (Homo sapiens), sequence (Q99828 whole entry, looked up): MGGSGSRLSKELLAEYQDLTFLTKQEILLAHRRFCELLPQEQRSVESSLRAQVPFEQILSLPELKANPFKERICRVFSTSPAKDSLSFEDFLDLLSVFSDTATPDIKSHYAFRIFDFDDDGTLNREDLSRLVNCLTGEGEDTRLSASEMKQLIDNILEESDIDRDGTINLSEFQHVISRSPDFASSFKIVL

Compound | activity change, negative = inhibition
CC1=CC(=O)OC(C)(CC(C)(O)C(=O)O)C1 (stereo not drawn) | 1.71% [at 114 µM]
C/C1=C\C[C@H](O[C@@H]2O[C@H](CO)[C@@H](O)[C@H](O)[C@H]2O)/C(C)=C/[C@H]2OC(=O)[C@H](C)[C@@H]2CC1 | -2.97%
CC1C(=O)CC2C3C(O)CC(C(=O)O)C12CC3(C)C (stereo not drawn) | 0.24% [at 114 µM]
COc1cc(C2Oc3c(O)cc(CCCO)cc3C2CO)ccc1O[C@H]1O[C@H](C)[C@@H](O)[C@H](O)[C@@H]1O (stereo partly drawn) | 3.12%
Cc1ncc([N+](=O)[O-])n1CC(O)CN1CCOCC1 (stereo not drawn) | -4.43% [at 114 µM]
C/C=C1\[C@H](O[C@@H]2O[C@H](CO)[C@@H](O)[C@H](O)[C@H]2O)OC=C(C(=O)OC)[C@H]1CC(=O)OC | 2.15%
CC(C)CC1(C(=O)OCc2ccc(O[C@@H]3O[C@H](CO)[C@@H](O)[C@H](O)[C@H]3O)cc2)CC(=O)OC(C(=O)O)CC(=O)OCC2OC(O1)C(OC(=O)/C=C/c1ccc(O)cc1)C(O)C2O (stereo partly drawn) | 2.29% [at 30.2 µM]
CC1(C)CC[C@]2(C(=O)O)CC[C@]3(C)C(=CCC4[C@@]5(C)C[C@@H](O)[C@H](O)C(C)(C)C5CC[C@]43C)[C@@H]2[C@@H]1O (stereo partly drawn) | -0.811%
CC1CC(O)CC(C)(C)C1(O)CCO (stereo not drawn) | 2.33% [at 228 µM]
C=C1[C@H]2[C@H](O[C@@H]3O[C@H](COC(=O)/C=C/c4cc(OC)c(O)c(OC)c4)[C@@H](O)[C@H](O)[C@H]3O)OC=C(C(=O)O)[C@H]2C[C@@H]1O | -7.13% [at 30.2 µM]
COc1cc(O[C@@H]2O[C@H](CO)[C@@H](O)[C@H](O)[C@H]2O)c(CCC(=O)OC[C@H]2O[C@@H](Oc3cc(OC)c(C4OC(=O)C(C)(O)C4O)cc3CCC(=O)O)[C@H](O)[C@@H](O)[C@@H]2O)cc1C1OC(=O)C(C)(O)C1O (stereo partly drawn) | 0.801% [at 30.2 µM]
C=C1CC2(C(=O)O)CC1CCC2C1(C)CCCC2(C)C(=O)OC(O)C21 (stereo not drawn) | 0.0111%
COC(=O)[C@@]1(C)CC[C@]2(C(=O)O[C@@H]3O[C@H](CO)[C@@H](O)[C@H](O)[C@H]3O)CC[C@]3(C)C(=CCC4[C@@]5(C)CC[C@H](O[C@@H]6O[C@H](C(=O)O)[C@@H](O)[C@H](O)[C@H]6O)C(C)(C)C5CC[C@]43C)[C@@H]2C1 (stereo partly drawn) | 2.93% [at 30.2 µM]
COC1CC(OC2CCC3(C)C(=CCC4C3CCC3(C)C(C(C)O)CCC43O)C2)OC(C)C1OC1OC(C)C(OC2OC(COC3OC(COC4OC(CO)C(O)C(O)C4O)C(O)C(O)C3O)C(O)C(O)C2O)C(OC)C1O (stereo not drawn) | -0.96% [at 30.2 µM]
C[C@@H]1CC[C@]2(C)C(C[C@@H](O)[C@H](O)[C@]23CO3)[C@@]1(C)CCc1ccoc1 (stereo partly drawn) | 3.4%
CC1(C)CC[C@]2(C(=O)O[C@@H]3O[C@H](CO)[C@@H](O)[C@H](O)[C@H]3O)CC[C@]3(C)C(=CCC4[C@@]5(C)C[C@@H](O)[C@H](O)C(CO)(CO)C5CC[C@]43C)C2[C@@H]1O (stereo partly drawn) | -1% [at 30.2 µM]
Cc1c(CN(C)C(=O)/C=C/c2cnc3c(c2)CCC(=O)N3)oc2ccccc12 | 2.58% [at 114 µM]
CC1(C)CC2C3=CCC4C5(C)CCC(OC6OC(CO)C(O)C(OC7OC(CO)C(O)C(OC8OC(CO)C(O)C(OC9OC(COC%10OC(CO)C(O)C(O)C%10O)C(O)C(O)C9O)C8O)C7O)C6O)C(C)(C)C5CCC4(C)C3(C)CCC2(C(=O)O)CC1O (stereo not drawn) | 1.69% [at 12.4 µM]
C[C@@H]1O[C@@H](O[C@H]2[C@H](OC(=O)[C@]34CCC(C)(C)C[C@H]3C3=CCC5[C@@]6(C)C[C@H](O)[C@H](O[C@@H]7O[C@H](CO)[C@@H](O[C@@H]8O[C@H](CO)[C@@H](O)[C@H](O)[C@H]8O)[C@H](O)[C@H]7O)[C@@](C)(CO)C6[C@H](O)C[C@@]5(C)[C@]3(C)C[C@H]4O)OC[C@H](O)[C@@H]2O)[C@H](O)[C@H](O)[C@H]1O[C@@H]1OC[C@@H](O)[C@H](O[C@@H]2OC[C@](O)(CO)[C@H]2O)[C@H]1O (stereo partly drawn) | 4.23% [at 12.4 µM]
CC1CCC2C(C)(C)C(O)CCC2(C)C12Cc1c(O)cc3c(c1O2)CN(C(CCC(N)=O)C(=O)O)C3=O (stereo not drawn) | 2.35%
CC1(O)CCC2C(C(=O)O)=COC(OC3OC(CO)C(O)C(O)C3OC(=O)/C=C/c3ccc(O)cc3)C21 (stereo not drawn) | -3.85%
COc1ccc2c3c1O[C@H]1C[C@@H](O)C=C[C@@]31CCN(C)C2 | -1.05% [at 114 µM]
COC(=O)C1=COC(O[C@@H]2O[C@H](CO)[C@@H](O)[C@H](O)[C@H]2O)/C(=C\COC(=O)c2ccc(OC3OC(CO)C(O)C(O)C3O)c(OC)c2)C1CC(=O)OCCc1ccc(O)cc1 (stereo partly drawn) | -3.12% [at 30.2 µM]
